From PubChem BioAssay (Tox21)
“And” between values parts separate entries of the source, which are not always exact repeats. Equal entries are not always repeated. Results filed as inconclusive are left out. A call without a number means that no potency is given here. Some compounds were tested as several samples or in several runs, with calls that do not always agree. The source made the active and inactive calls. Unless noted, the call rests on the fitted dose curve; in most records, active means well fitted curve in the direction sought with a large enough effect in the repeat runs; inconclusive means weak or mixed curves; inactive means no such curve, though single readings can be large; an effect the other way counts as inactive or inconclusive.

Legend:
[1] = qHTS assay to identify small molecule antagonists of the estrogen receptor alpha (ER-alpha) signaling pathway using the BG1 cell line in the presence of 0.1 nM 17-beta-estradiol - cell viability counter screen (AID 1259241); further: nearly all actives have a fitted effect of over 40% in size
Method in brief: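 Cells were plated and left 24 hr, compounds in DMSO were pinned in, 17beta-estradiol was added to 0.1 nM final, and after 22 hr CellTiter-Fluor reagent was added for 30 min before fluorescence was read.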

[2] = qHTS assay to identify small molecule antagonists of the androgen receptor (AR) signaling pathway using the MDA cell line in the presence of 0.5 nM R1881 - cell viability counter screen (AID 1259242); further: nearly all actives have a fitted effect of over 45% in size
Method in brief: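 Counter screen for cytotoxicity run in the same wells as the AR antagonist reporter screen: MDA-kb2 cells were treated 16 hr with test compounds and 0.5 nM R1881, then live-cell protease activity was measured by fluorescence.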

[3] = qHTS assay to identify small molecule HDAC inhibitors (AID 1259364); further: top concentration of the series differs between compounds; nearly all actives have a fitted effect of over 45% in size
Method in brief: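 Luminescence from a cell-permeant luminogenic class I/II HDAC substrate reports endogenous deacetylase activity in intact HCT-116 cells treated with compounds for 2 h.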

[4] = qHTS assay to identify small molecule HDAC inhibitors - cell viability counter screen (AID 1259365); further: series mostly up to about 92 µM; nearly all actives have a fitted effect of over 50% in size
Method in brief: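 Counter screen in wild-type HCT-116 cells: compounds dissolved in DMSO are pin-transferred onto overnight-plated cells and left 2hr at 37C. ATP-based CellTiter-Glo luminescence then measures viable cells.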

[5] = qHTS assay to identify small molecule agonists of the sonic hedgehog signaling (Shh) pathway - cell viability counter screen (AID 1259366); further: nearly all actives have a fitted effect of over 50% in size; further: potency means the concentration at half of the fitted maximal effect
Method in brief: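 Cells are plated at 2,000 per well and left 4hr at 37C, 5% CO2 before compound addition. After 23hr of treatment, CellTiter-Fluor reagent is added for 1hr at 37C and fluorescence is measured.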

[6] = qHTS assay to identify small molecule antagonists of the sonic hedgehog signaling (Shh) pathway - cell viability counter screen (AID 1259367); further: nearly all actives have a fitted effect of over 55% in size
Method in brief: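 Cells: 3T3 Gli1-Luc, 2,000/well, 4 hr pre-incubation. Compounds in DMSO, then conditioned medium. Incubation 24 hr, 37C, 5% CO2. CellTiter-Fluor at 23 hr, 1 hr, fluorescence.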

[7] = qHTS assay to identify small molecule agonists of the sonic hedgehog signaling (Shh) pathway (AID 1259368; calls by dose curve;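 further: NIH/3T3-derived 3T3Gli1-Luc cells carrying a stable Gli1-driven firefly luciferase reporter; series mostly up to about 92 µM; nearly all actives have a fitted effect of over 15% in size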)
Method in brief: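 3T3Gli1-Luc (NIH/3T3 clone, stable Gli1-Luc); 4 hr pre-incubation, then cpd in DMSO 24 hr, 37 C/5% CO2; luciferase reagent 30 min RT; luminescence.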

[8] = qHTS assay to identify small molecule agonists of the androgen receptor (AR) signaling pathway in the presence of an antagonist - cell viability counter screen (AID 1259379); further: nearly all actives have a fitted effect of over 25% in size; further: potency means the concentration at half of the fitted maximal effect
Method in brief: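 Cells: MDA-kb2 (MMTV-luc, AR and GR elements), 3,000/well, 5 hr settle. Added: nilutamide 3.0uM final, then compounds (15 conc.). Incubation: 16 hr, 37C, no CO2. Read-out: CellTiter-Fluor, 1 hr, fluorescence.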

[9] = qHTS assay to identify small molecule agonists of the estrogen receptor beta (ER-beta) signaling pathway - cell viability counter screen (AID 1259380); further: nearly all actives have a fitted effect of over 30% in size; further: potency means the concentration at half of the fitted maximal effect
Method in brief: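 HEK293T ER-beta-UAS-bla; 2% CS-FBS; 6 hr pre-plate, 16 hr cpd at 37C/5% CO2; LiveBLAzer read first, then CellTiter-Glo 30 min RT, luminescence.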

[10] = qHTS assay to identify small molecule antagonists of the estrogen receptor beta (ER-beta) signaling pathway - cell viability counter screen (AID 1259382); further: nearly all actives have a fitted effect of over 55% in size; further: potency means the concentration at half of the fitted maximal effect
Method in brief: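 Cells: ER-beta-UAS-bla HEK293T, 2,000/well, 2% CS-FBS, 6 hr settle. Cpd + E2 (1nM final), 16 hr, 37C/5% CO2. Bla FRET substrate 2 hr RT, then CellTiter-Glo 30 min RT, luminescence.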

[11] = molecular target: Estrogen receptor (Homo sapiens) (UniProt P03372); test: qHTS assay to identify small molecule agonists of the estrogen receptor alpha (ER-alpha) signaling pathway in the presence of an antagonist (AID 1259383; calls by dose curve; further: top concentration of the series differs between compounds; nearly all actives have a fitted effect of over 15% in size)
Sequence of Estrogen receptor (Homo sapiens) (P03372 whole entry, looked up): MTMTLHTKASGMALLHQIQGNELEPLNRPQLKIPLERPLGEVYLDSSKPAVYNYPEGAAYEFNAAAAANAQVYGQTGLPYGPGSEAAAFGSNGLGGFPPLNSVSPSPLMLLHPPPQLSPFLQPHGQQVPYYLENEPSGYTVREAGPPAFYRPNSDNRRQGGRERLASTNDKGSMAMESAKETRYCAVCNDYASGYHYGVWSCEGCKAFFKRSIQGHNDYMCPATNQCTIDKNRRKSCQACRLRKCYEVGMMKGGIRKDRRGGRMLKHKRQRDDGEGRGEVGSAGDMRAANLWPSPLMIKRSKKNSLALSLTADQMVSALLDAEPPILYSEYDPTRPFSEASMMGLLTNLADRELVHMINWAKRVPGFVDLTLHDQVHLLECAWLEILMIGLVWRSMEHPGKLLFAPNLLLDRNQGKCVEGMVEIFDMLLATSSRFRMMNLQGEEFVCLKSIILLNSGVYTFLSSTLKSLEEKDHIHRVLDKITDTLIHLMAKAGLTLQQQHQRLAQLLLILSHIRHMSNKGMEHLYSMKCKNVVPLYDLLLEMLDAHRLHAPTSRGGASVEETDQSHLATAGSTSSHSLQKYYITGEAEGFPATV
Method in brief: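 VM7Luc4E2, endog. ER-alpha + 4×ERE-luc; charcoal-stripped FBS, phenol red-free, 5 d; 24hr plating; +10.0nM ICI-182,780 (final); cpds 15 conc, 22hr, 37C/5% CO2; ONE-Glo luminescence.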

[12] = qHTS assay to identify small molecule agonists or antagonists of the thyroid stimulating hormone receptor (TSHR) signaling pathway - wild type cell line counter screen (AID 1259384; calls by dose curve)
Method in brief: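 Counter screen in untransfected Hek293: compounds (15-point titration, triplicate) plus phosphodiesterase inhibitor Ro20-1724 added after 18 h plating; 30 min RT. Intracellular cAMP via competitive d2/cryptate immunoassay, 1 h incubation.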

[13] = molecular target: Thyrotropin receptor (Homo sapiens) (UniProt P16473); test: qHTS assay to identify small molecule antagonists of the thyroid stimulating hormone receptor (TSHR) signaling pathway (AID 1259385; calls by dose curve; further: nearly all actives have a fitted effect of over 20% in size)
Sequence of Thyrotropin receptor (Homo sapiens) (P16473 whole entry, looked up): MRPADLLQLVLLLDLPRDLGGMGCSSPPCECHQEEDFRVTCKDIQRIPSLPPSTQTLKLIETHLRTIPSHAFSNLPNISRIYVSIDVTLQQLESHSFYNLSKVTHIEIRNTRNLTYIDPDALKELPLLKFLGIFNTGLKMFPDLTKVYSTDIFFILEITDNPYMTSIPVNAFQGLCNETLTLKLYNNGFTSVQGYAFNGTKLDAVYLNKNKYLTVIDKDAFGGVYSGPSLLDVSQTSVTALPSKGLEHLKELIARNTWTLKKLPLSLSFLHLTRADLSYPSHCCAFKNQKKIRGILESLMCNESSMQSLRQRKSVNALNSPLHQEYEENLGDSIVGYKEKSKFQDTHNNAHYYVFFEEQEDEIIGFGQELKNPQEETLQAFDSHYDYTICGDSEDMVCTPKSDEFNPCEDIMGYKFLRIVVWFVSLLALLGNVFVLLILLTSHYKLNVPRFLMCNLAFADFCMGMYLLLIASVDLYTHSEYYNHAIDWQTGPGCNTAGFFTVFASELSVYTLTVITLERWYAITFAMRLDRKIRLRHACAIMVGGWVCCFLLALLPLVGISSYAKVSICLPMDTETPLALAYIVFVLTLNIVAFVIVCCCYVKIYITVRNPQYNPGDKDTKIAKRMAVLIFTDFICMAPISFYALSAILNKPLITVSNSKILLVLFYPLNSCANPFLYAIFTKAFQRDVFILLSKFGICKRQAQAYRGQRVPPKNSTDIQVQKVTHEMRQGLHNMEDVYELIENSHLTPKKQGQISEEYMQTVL
Method in brief: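 Antagonist mode: compound-treated TSHR-expressing HEK293 cells were stimulated with 1.5 ng/mL TSH (final) in presence of Ro20-1724 for 30 min at RT. HTRF cAMP detection after 1 h; each compound tested at 15 concentrations, triplicate.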

[14] = qHTS assay to identify small molecule antagonists of the sonic hedgehog signaling (Shh) pathway (AID 1259369; calls by dose curve; further: nearly all actives have a fitted effect of over 45% in size)
Method in brief: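 3T3Gli1-Luc, conditioned-medium-stimulated, 24hr cpd, 37C/5% CO2; Gli1-driven firefly Luc luminescence after 30min RT with luciferase reagent. Cells plated 4hr before cpd.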

[15] = molecular target: Estrogen receptor beta (Homo sapiens) (UniProt Q92731); test: qHTS assay to identify small molecule antagonists of the estrogen receptor beta (ER-beta) signaling pathway (AID 1259378; active means well fitted inhibition curve with a large enough effect in the signal ratio in the repeat runs, not every such curve was filed as active; the % refers to the signal ratio)
Sequence of Estrogen receptor beta (Homo sapiens) (Q92731 whole entry, looked up, the tested form may be a part): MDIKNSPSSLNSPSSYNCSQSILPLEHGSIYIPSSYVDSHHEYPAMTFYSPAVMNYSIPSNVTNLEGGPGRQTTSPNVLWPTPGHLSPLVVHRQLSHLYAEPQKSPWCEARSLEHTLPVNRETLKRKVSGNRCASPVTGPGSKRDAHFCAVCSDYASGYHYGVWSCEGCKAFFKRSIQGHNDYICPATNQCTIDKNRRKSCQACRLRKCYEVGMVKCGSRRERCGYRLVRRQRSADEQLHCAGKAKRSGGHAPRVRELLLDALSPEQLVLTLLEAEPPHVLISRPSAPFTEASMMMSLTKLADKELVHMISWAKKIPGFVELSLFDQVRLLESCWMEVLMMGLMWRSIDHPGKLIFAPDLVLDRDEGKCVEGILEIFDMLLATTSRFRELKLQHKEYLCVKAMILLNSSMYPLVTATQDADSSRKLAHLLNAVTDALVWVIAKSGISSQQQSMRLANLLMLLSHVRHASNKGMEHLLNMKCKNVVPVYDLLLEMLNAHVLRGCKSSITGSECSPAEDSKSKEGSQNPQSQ
Method in brief: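 Antagonist mode: compounds added to beta-lactamase reporter HEK293T ER-beta-UAS cells stimulated with E2 (1nM final), 16 hr at 37C. LiveBLAzer B/G FRET substrate, 2 hours room temperature, fluorescence read-out.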

[16] = qHTS assay to identify small molecule phospholipidosis (PLD) inducers (AID 1259344; active means well fitted curve in the direction sought with a large enough effect; an effect the other way counts as inactive or inconclusive)
Method in brief: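 Phospholipidosis is scored by imaging LipidTOX-stained pits in HepG2 cells exposed to compound for 24 h at 37 C; pit counts and integrated intensities per well and per cell serve as outputs.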

[17] = molecular target: Estrogen receptor beta (Homo sapiens) (UniProt Q92731); test: qHTS assay to identify small molecule agonists of the estrogen receptor beta (ER-beta) signaling pathway (AID 1259377; active means well fitted activation curve with a large enough effect in the signal ratio in the repeat runs, not every such curve was filed as active; the % refers to the signal ratio)
Method in brief: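 Agonist mode cell assay in GripTite HEK293T cells expressing an ER-beta fusion that drives beta-lactamase from an Upstream Activator Sequence; 16 hr compound exposure at 37C, then 2 h LiveBLAzer B/G FRET substrate at room temperature, fluorescence read-out.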

[18] = molecular target: Estrogen receptor (Homo sapiens) (UniProt P03372); test: qHTS assay to identify small molecule antagonists of the estrogen receptor alpha (ER-alpha) signaling pathway using the BG1 cell line in the presence of 0.1 nM 17-beta-estradiol (AID 1259244); further: nearly all actives have a fitted effect of over 50% in size
Method in brief: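 Cells: VM7Luc4E2, endogenous ER-alpha, 4x ERE-luc stable. Pre-culture 5 d, phenol red-free, charcoal-stripped FBS. Plated 24 h, compound + E2 0.1 nM final, 22 h 37C/5% CO2. Readout ONE-Glo luminescence.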

[19] = molecular target: Androgen receptor (Homo sapiens) (UniProt P10275); test: qHTS assay to identify small molecule antagonists of the androgen receptor (AR) signaling pathway using the MDA cell line in the presence of 0.5 nM R1881 (AID 1259243); further: nearly all actives have a fitted effect of over 50% in size; further: potency means the concentration at half of the fitted maximal effect
Sequence of Androgen receptor (Homo sapiens) (P10275 whole entry, looked up): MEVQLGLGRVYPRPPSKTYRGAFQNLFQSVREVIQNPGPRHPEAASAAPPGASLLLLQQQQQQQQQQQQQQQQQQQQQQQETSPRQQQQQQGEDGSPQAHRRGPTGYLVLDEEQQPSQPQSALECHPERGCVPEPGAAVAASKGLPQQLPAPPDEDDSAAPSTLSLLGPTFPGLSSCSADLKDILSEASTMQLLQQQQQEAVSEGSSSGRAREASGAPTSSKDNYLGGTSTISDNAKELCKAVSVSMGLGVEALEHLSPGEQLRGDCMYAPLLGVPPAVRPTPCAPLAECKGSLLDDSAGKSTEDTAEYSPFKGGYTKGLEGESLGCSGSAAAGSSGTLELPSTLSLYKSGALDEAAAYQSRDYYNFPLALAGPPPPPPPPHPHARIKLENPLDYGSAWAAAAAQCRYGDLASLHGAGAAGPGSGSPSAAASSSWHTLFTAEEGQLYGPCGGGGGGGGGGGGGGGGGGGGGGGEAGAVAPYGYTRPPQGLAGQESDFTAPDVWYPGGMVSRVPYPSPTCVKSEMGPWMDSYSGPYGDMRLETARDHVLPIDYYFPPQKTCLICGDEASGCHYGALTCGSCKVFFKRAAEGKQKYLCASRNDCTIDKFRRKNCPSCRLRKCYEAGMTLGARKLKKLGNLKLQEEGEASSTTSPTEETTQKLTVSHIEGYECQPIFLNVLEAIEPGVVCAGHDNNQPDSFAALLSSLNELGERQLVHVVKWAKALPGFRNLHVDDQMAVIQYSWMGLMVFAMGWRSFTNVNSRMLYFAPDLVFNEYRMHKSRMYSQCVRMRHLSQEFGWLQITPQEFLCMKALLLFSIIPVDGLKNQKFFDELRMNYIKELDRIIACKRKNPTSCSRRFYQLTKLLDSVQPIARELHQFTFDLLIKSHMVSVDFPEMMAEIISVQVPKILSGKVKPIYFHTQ
Method in brief: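 Luciferase luminescence is the read-out: compounds are tested for suppressing 0.5 nM R1881-driven MMTV reporter activity in MDA-kb2 cells after 16 hr at 37C.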

[20] = molecular target: Androgen receptor (Homo sapiens) (UniProt P10275); test: qHTS assay to identify small molecule agonists of the androgen receptor (AR) signaling pathway in the presence of an antagonist (AID 1259381; calls by dose curve; further: nearly all actives have a fitted effect of over 15% in size)
Method in brief: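 MDA-kb2 cells, 3,000/well, rested 5hr at 37C/0% CO2 → nilutamide 3.0uM final or buffer → compounds, 15 conc. → 16hr at 37C → ONE-Glo, 30min RT → luminescence.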

SMILES	Potency [1]	Potency [2]	Potency [3]	Potency [4]	Potency [5]	Potency [6]	Potency [7]	Potency [8]	Potency [9]	Potency [10]	Potency [11]	outcome [12]	Potency [13]	Potency [14]	Potency [15]	outcome [16]	Potency [17]	Potency [18]	Potency [19]	Potency [20]
C=CCCl	inactive	inactive	inactive	inactive	inactive	inactive	inactive	inactive	inactive	inactive	inactive	inactive	inactive	–	–	–	–	–	–	–
CCn1cc[n+](C)c1	inactive	inactive	inactive	inactive	inactive	inactive	inactive	inactive and 27.6 µM (active)	inactive	inactive	–	–	–	–	–	–	–	–	–	–
CCCCN=C=O	inactive	inactive	inactive	inactive	inactive	inactive	inactive	inactive	–	inactive	–	inactive	inactive	inactive	inactive	–	–	–	–	–
ClC=C(Cl)Cl	inactive	inactive	inactive	inactive	inactive	inactive	–	inactive	inactive	inactive	inactive	inactive	inactive	inactive	–	inactive	–	–	–	–
Clc1cccc2ccccc12	inactive	inactive	inactive	inactive	inactive	inactive	inactive	inactive	inactive	inactive	–	inactive	inactive	–	inactive	–	–	–	–	–
O=NN1CCNCC1	inactive	inactive	inactive	inactive	inactive	inactive	inactive	inactive	inactive	inactive	inactive	–	–	inactive	–	–	–	–	–	–
CCOP(=O)(OCC)SCCSCC	inactive	inactive	inactive	inactive	inactive	inactive	inactive	inactive	inactive	inactive	inactive	inactive	inactive	–	inactive	–	–	–	–	–
CCC(Br)(CC)C(=O)NC(N)=O	inactive	inactive	inactive	inactive	inactive	–	inactive	inactive	–	inactive	–	inactive	inactive	inactive	inactive	–	inactive	–	–	–
CCOC(=O)[C@]1(c2ccccc2)Oc2ccccc2[C@@H]1N	inactive	inactive	inactive	inactive	inactive	inactive	inactive	–	–	inactive	–	inactive	inactive	–	–	–	inactive	–	–	–
C=COC(C)=O	inactive	inactive	inactive	inactive	inactive	–	inactive	inactive	inactive	inactive	–	inactive	inactive	inactive	–	–	–	–	–	–
CCCN(CCC)c1c([N+](=O)[O-])cc(S(C)(=O)=O)cc1[N+](=O)[O-]	inactive	inactive	inactive	inactive	inactive	–	inactive	inactive	inactive	inactive	inactive	–	–	–	–	–	–	–	–	–
C=CC(C)=O	inactive	–	inactive	inactive	inactive	inactive	inactive	inactive	inactive	inactive	inactive	inactive	inactive	inactive	–	–	–	–	–	–
COc1cc(Cl)c(OC)cc1Cl	inactive	–	inactive	inactive	inactive	inactive	inactive	inactive	–	inactive	inactive	–	–	inactive	inactive	–	inactive	inactive	–	–
Cc1ccccc1CCl	inactive	–	inactive	inactive	inactive	inactive	inactive	inactive	inactive	inactive	–	–	–	inactive	inactive	–	–	–	–	–
CCOP(=O)(OCC)Oc1ccc([N+](=O)[O-])cc1	inactive	inactive	inactive	inactive	–	–	inactive	inactive	inactive	inactive	–	inactive	inactive	–	inactive	–	inactive	–	–	–
O=Cc1ccc2c(c1)OCO2	inactive	inactive	inactive	inactive	inactive	–	inactive	–	inactive	inactive	–	inactive	inactive	–	inactive	–	inactive	–	–	–
NNC(=O)c1cccnc1	inactive	inactive	–	inactive	inactive	inactive	inactive	inactive	–	inactive	inactive	inactive	inactive	inactive	–	–	–	–	–	–
C[N+](C)(C)CCCl	inactive	–	inactive	inactive	inactive	inactive	–	inactive	–	inactive	inactive	inactive	inactive	inactive	inactive	–	–	inactive	inactive	inactive
BrCCCCBr	inactive	–	inactive	inactive	inactive	–	inactive	inactive	inactive	inactive	inactive	inactive	inactive	inactive	–	–	–	inactive	–	–
Cl/C=C\C[N+]12CN3CN(CN(C3)C1)C2	inactive	–	inactive	inactive	inactive	inactive	–	–	inactive	inactive	inactive	inactive	inactive	inactive	inactive	–	inactive	inactive	–	inactive
C/C(=C\c1ccccc1)[N+](=O)[O-]	inactive	–	inactive	inactive	15.4 µM (active)	–	inactive	24.3 µM (active)	–	inactive	inactive	inactive	–	–	–	–	–	inactive	12.2 µM (active)	inactive
CCCCCCC#N	inactive	–	inactive	inactive	inactive	inactive	inactive	inactive	inactive	inactive	inactive	inactive	inactive	inactive	inactive	–	inactive	–	–	–
CC(O)(CS(=O)(=O)c1ccc(F)cc1)C(=O)Nc1ccc(C#N)c(C(F)(F)F)c1 (configuration not stated)	inactive	–	inactive	inactive	inactive	inactive	inactive	inactive	31.8 µM (active)	28.3 µM (active)	inactive	–	–	–	–	inactive	inactive	–	–	–
CC(C)O.CC(C)O.OCCN(CCO)CCO.OCCN(CCO)CCO.[Ti]	inactive	–	inactive	inactive	inactive	inactive	inactive	inactive	inactive	inactive	–	inactive	inactive	inactive	–	–	–	–	–	–
